Assay results published in PMC10668032, “Altered binding affinity of SIX1-Q177R correlates with enhanced WNT5A and WNT pathway effector expression in Wilms tumor”.
Over roughly 33,000 sequences, “e-score” has its median near -0.05; the highest 2% begin near 0.38. This is one part of a sample in which the highest values are shown more often than they occur.

The sequences below were run against T1, SIX1-Q177R homeodomain (human, UniProt Q15475 108-198, Q177R) (assay: universal protein binding microarray; Universal all-10-mer PBM (8x60K, AMADID 030236), 300 nM GST-tagged protein, Alexa Fluor 488 anti-GST; buffer, salt, pH and temperature not stated (as in Berger); high values mean tight binding). Conditions: protein: ivt; tags: N-terminal GST; dsDNA, one strand shown.
T1 sequence: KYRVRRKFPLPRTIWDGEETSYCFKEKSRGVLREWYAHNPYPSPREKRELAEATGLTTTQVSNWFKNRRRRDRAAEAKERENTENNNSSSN
Procedure, shortened: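 Homeodomains fused to GST were made by in vitro transcription/translation and measured by anti-GST western blot with a recombinant GST standard curve. At 300 nM final concentration, they were applied in duplicate to universal 'all 10-mer' protein binding microarrays (8×60K format).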

Row | Sequence | binding signal [E-score]
1 | ACCCTCTC | 0.164 ± 0.0166
2 | CACACTGA | 0.208 ± 0.0349
3 | ACTATACA | 0.238 ± 0.0193
4 | CGGGTAAC | 0.2 ± 0.000757
5 | ATACCCTG | 0.31 ± 0.0148
6 | GCACCGGA | 0.162 ± 0.0479
7 | CACGCTAC | 0.242 ± 0.0124
8 | CACCTTCA | 0.241 ± 0.0302
9 | GGAGTACC | 0.218 ± 0.0355
10 | AAATGGTG | 0.289 ± 0.00359
11 | AGGTGTTA | 0.463 ± 0.00921
12 | GCACCCTA | 0.226 ± 0.0182
13 | CCACACAC | 0.271 ± 0.0195
14 | TGTACCAA | 0.164 ± 0.0254
15 | CACCCAAA | 0.255 ± 0.0189
16 | TGGACACA | 0.252 ± 0.0644
17 | GGATCCAA | 0.201 ± 0.0192
18 | ACGATCCG | 0.232 ± 0.0258
19 | CCCCGCTA | 0.199 ± 0.0313
20 | ACTAAAAC | 0.168 ± 0.0313
21 | ACGATAGT | 0.157 ± 0.0172
22 | CAGGGGTC | 0.242 ± 0.0124
23 | CACCCCGA | 0.346 ± 0.0278
24 | CCCTACCA | 0.167 ± 0.0194
25 | AAACACTA | 0.298 ± 0.0405

Row | Sequence | binding signal [E-score]
26 | ACCACAGT | 0.22 ± 0.00384
27 | GTGTGCAA | 0.252 ± 0.0153
28 | ACGACCCG | 0.179 ± 0.0515
29 | GCGCACCC | 0.236 ± 0.0394
30 | AACACCCA | 0.4561 ± 0.00225
31 | GGGTGTGA | 0.429 ± 0.0152
32 | CACCAATC | 0.287 ± 0.00449
33 | CTGATCCC | 0.232 ± 0.00636
34 | GTATACAC | 0.411 ± 0.00685
35 | ACTAACAC | 0.427 ± 0.0173
36 | AATCGTGT | 0.369 ± 0.0106
37 | CACGCTCG | 0.242 ± 0.0063
38 | TAGTTACA | 0.249 ± 0.0533
39 | GGGTCACA | 0.202 ± 0.0391
40 | GACCCCCC | 0.248 ± 0.0557
41 | ATTGAGTG | 0.18 ± 0.0318
42 | AGGTGTGC | 0.322 ± 0.019
43 | ACACTCCG | 0.3884 ± 0.00235
44 | ACTACCCC | 0.267 ± 0.00871
45 | AACACTCG | 0.337 ± 0.0357
46 | ACTCCCGC | 0.253 ± 0.0194
47 | ACGCCACC | 0.194 ± 0.00825
48 | ACACCTTA | 0.456 ± 0.00729
49 | CGTGTGGC | 0.181 ± 0.00793
50 | GAACACGA | 0.3393 ± 0.000771

Row | Sequence | binding signal [E-score]
51 | TCGGGTAA | 0.194 ± 0.00451
52 | CCCGAGAC | 0.204 ± 0.023
53 | CCAAACAC | 0.3825 ± 0.00157
54 | ACCAACTC | 0.169 ± 0.01
55 | CCCCCACA | 0.262 ± 0.0205
56 | AGTGTCTC | 0.329 ± 0.00361
57 | ACACTTAC | 0.378 ± 0.013
58 | CAGCACAC | 0.269 ± 0.0132
59 | ACCCCGAT | 0.229 ± 0.00378
60 | CGTATACG | 0.153 ± 0.0218
61 | GACACGCC | 0.4444 ± 0.00225
62 | ACCCTGGG | 0.238 ± 0.00896
63 | ACACTACT | 0.393 ± 0.0188
64 | AGCACCCG | 0.262 ± 0.00343
65 | GGTGCAAC | 0.272 ± 0.00472
66 | CAGGTGTA | 0.464 ± 0.00823
67 | CACGGAGG | 0.222 ± 0.0241
68 | CACTCTTA | 0.164 ± 0.0568
69 | GGGCGACA | 0.156 ± 0.0211
70 | CGCGTCAG | 0.154 ± 0.00463
71 | ACACTATA | 0.322 ± 0.0287
72 | AGGGGGTG | 0.396 ± 0.00554
73 | AGTGTGAT | 0.223 ± 0.0157
74 | ACGCCCCT | 0.205 ± 0.0263
75 | CCCCAAGA | 0.156 ± 0.0279

Row | Sequence | binding signal [E-score]
76 | CCCGCGCA | 0.176 ± 0.0199
77 | GTAGACAC | 0.409 ± 0.0281
78 | GGTGTCGA | 0.4869 ± 0.00312
79 | ACCCCATC | 0.245 ± 0.00929
80 | GTGCACCA | 0.246 ± 0.0146
81 | ACGTGTAA | 0.413 ± 0.0225
82 | AAGTAATC | 0.163 ± 0.0142
83 | AGGTGTCC | 0.464 ± 0.0052
84 | CACCGAGG | 0.2466 ± 0.00166
85 | ACACCCCT | 0.4748 ± 0.00334
86 | AGGTACAC | 0.452 ± 0.00159
87 | CCATTACA | 0.162 ± 0.00552
88 | ACTGGTAC | 0.192 ± 0.00471
89 | ACACCGAC | 0.475 ± 0.00507
90 | ACACCGCC | 0.4737 ± 0.0034
91 | AAAGGTGT | 0.452 ± 0.0138
92 | AATCTACA | 0.22 ± 0.0213
93 | GGTGTGTA | 0.411 ± 0.0106
94 | CACCGTGC | 0.3272 ± 0.00251
95 | CACCTTAA | 0.172 ± 0.0487
96 | ACCCACGC | 0.171 ± 0.00328
97 | ACCTGACA | 0.228 ± 0.0625
98 | CCCCCTTC | 0.2098 ± 0.000417
99 | GTGGATCA | 0.161 ± 0.0203
100 | ACCCCCGA | 0.298 ± 0.0252

Row | Sequence | binding signal [E-score]
101 | ACTGCATA | 0.2138 ± 0.00024
102 | GGACACAC | 0.382 ± 0.0328
103 | AAACGTGT | 0.303 ± 0.054
104 | GACCACAC | 0.269 ± 0.0108
105 | ACAAGGTG | 0.264 ± 0.0157
106 | GCACCAAC | 0.261 ± 0.0127
107 | ACCACGTC | 0.182 ± 0.0198
108 | ACCCCCGC | 0.318 ± 0.046
109 | ACCCCCAC | 0.282 ± 0.0258
110 | AGTTCGAA | 0.156 ± 0.011
111 | CGACCCCA | 0.233 ± 0.0324
112 | CACCCCCG | 0.325 ± 0.0496
113 | GACTCCAC | 0.211 ± 0.00527
114 | GCACTACA | 0.171 ± 0.00501
115 | CACTACGA | 0.191 ± 0.00718
116 | AGACACGC | 0.346 ± 0.00786
117 | CCCAAAAC | 0.193 ± 0.0284
118 | ATACACGC | 0.396 ± 0.0178
119 | GTGTAACA | 0.445 ± 0.00891
120 | CCAGTGGG | 0.224 ± 0.0185
121 | CTACACGA | 0.388 ± 0.00636
122 | CACTGGGC | 0.154 ± 0.00412
123 | ACACGTCC | 0.373 ± 0.00921
124 | CTTACACA | 0.231 ± 0.0061
125 | TGTAAGAA | 0.294 ± 0.0277

Row | Sequence | binding signal [E-score]
126 | CGCCGCCG | 0.208 ± 0.031
127 | CGGGTCAA | 0.2 ± 0.04
128 | CGTGTTAC | 0.408 ± 0.00576
129 | GTATCTGA | 0.236 ± 0.00609
130 | AGTGTTCC | 0.334 ± 0.0173
131 | GTGCTGTA | 0.164 ± 0.0245
132 | CACGTGCG | 0.171 ± 0.0176
133 | GGGTGCAA | 0.261 ± 0.0357
134 | ACACAGAT | 0.167 ± 0.0587
135 | ACGCCGGG | 0.16 ± 0.00711
136 | CCCTCGAC | 0.176 ± 0.00448
137 | ACCTCAAC | 0.27 ± 0.0213
138 | CACCACGA | 0.28 ± 0.0196
139 | CACACAGG | 0.182 ± 0.0584
140 | AGCACCCC | 0.295 ± 0.0259
141 | AGAGTGTA | 0.424 ± 0.0108
142 | AAGTGTTA | 0.393 ± 0.0449
143 | ATGTCGTG | 0.222 ± 0.0295
144 | AATGGTAT | 0.227 ± 0.00525
145 | ATTCTACA | 0.181 ± 0.0191
146 | CATGGACA | 0.216 ± 0.0185
147 | GCACCAGA | 0.181 ± 0.0305
148 | ATTCACAC | 0.348 ± 0.0127
149 | CTTGACAC | 0.42915 ± 0.000184
150 | ACACCAGT | 0.48 ± 0.008

Row | Sequence | binding signal [E-score]
151 | ACACTCCA | 0.373 ± 0.0149
152 | ATGACACG | 0.4485 ± 0.00163
153 | GACACAAC | 0.207 ± 0.0332
154 | CACCCGGG | 0.327 ± 0.0154
155 | GTGTGAGA | 0.291 ± 0.0156
156 | CACTTCCA | 0.202 ± 0.0394
157 | TACGGACA | 0.168 ± 0.019
158 | ATTAACAC | 0.416 ± 0.0363
159 | ACTCGGTG | 0.368 ± 0.00838
160 | GAGATACC | 0.225 ± 0.0222
161 | GCTGATAC | 0.243 ± 0.0143
162 | CATCACAC | 0.317 ± 0.0183
163 | CCTGAACA | 0.254 ± 0.00385
164 | AAGTGTGA | 0.188 ± 0.0231
165 | AAAGTGTA | 0.36 ± 0.0454
166 | ACCATGGT | 0.2 ± 0.05
167 | CATACACC | 0.4625 ± 0.00144
168 | AGTGTTAA | 0.394 ± 0.0556
169 | ACAGTGTA | 0.381 ± 0.0259
170 | ACACCCGC | 0.4623 ± 0.00219
171 | CGTGACCC | 0.211 ± 0.0247
172 | GTCAACAC | 0.38 ± 0.00874
173 | CACGTCGA | 0.177 ± 0.0103
174 | CCCCAAGC | 0.228 ± 0.0222
